FBW7 act – FBW7 E3 ligase activators, primary screen, biochemical, AlphaScreen, human. AlphaScreen FBW7–phospho-cyclin E peptide binding, activator screen. normalized activity (activation), % at 26.1 µM. actives 0.13% (n = 650,000); in the data active = normalized activity above about 1.9%;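 also: purified mutant Fbw7 with reduced substrate affinity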
GPR151 ag – activators of human GPR151, primary screen, cell-based, PathHunter beta-arrestin, luminescence; G-protein coupled receptor 151 (Homo sapiens), Q8TDV0; PathHunter beta-arrestin GPR151 cells; activation, % at 11.2 µM; actives 1% (n = 650,000); in the data active = activation above about 4.9%;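 also: 0% = median of compound wells and 100% = cells with positive control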
Target sequence (Q8TDV0 whole entry, looked up): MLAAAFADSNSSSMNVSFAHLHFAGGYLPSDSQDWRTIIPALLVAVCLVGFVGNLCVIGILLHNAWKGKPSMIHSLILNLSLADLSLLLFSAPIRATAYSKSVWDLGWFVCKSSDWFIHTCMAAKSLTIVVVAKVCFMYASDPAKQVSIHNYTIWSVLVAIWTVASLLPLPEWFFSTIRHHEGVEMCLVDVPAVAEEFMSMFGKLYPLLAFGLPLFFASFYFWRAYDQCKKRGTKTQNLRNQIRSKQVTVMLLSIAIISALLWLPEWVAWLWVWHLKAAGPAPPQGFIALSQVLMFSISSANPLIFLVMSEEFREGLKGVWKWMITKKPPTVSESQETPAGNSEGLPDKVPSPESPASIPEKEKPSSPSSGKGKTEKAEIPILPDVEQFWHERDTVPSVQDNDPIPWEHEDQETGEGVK
MITF inh – MITF inhibitors, primary screen, biochemical, AlphaScreen, human; Microphthalmia-associated transcription factor (Homo sapiens), O75030; AlphaScreen MITF homodimerization, bead proximity signal; inhibition, % at 2.6 µM; actives 0.91% (n = 650,000); AID 1259374, 2018; in the data active = inhibition above about 50%;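 also: 0% = vehicle wells with protein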
TEAD-YAP inh – TEAD-YAP interaction inhibition, primary screen, TEAD-YAP interaction inhibitor project, luminescence, HEK-TIYL cells. TEAD-Gal4/YAP UAS-luciferase luminescence. inhibition, % at 9.12 µM. actives 1.4% (n = 640,000); in the data active = inhibition above about 32%;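 also: 0% = median of test compound wells and 100% = reference inhibitor wells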
GPR151 conf act – GPR151 activators, triplicate retest, confirmation, cell-based, PathHunter beta-arrestin, luminescence | shares compounds with GPR151 ag | GPR151 PathHunter beta-arrestin cells, 90 min; % of EA-reagent control over plate median | activation, % at 11.2 µM | 6,700 tested, under 10 active | AID 1508609, 2020;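 active = mean percent activation across replicates above the confirmation screen cutoff of 4.91%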
GPR119 ag – GPR119 activators in beta-arrestin cells, counter-screen for GPR151 activator project, cell-based, PathHunter beta-arrestin, luminescence, triplicate; shares compounds with GPR151 ag; 90 min; 0 = compound-well median, 100 = enzyme-acceptor control; activation, % at 11.2 µM; actives 0.3% (n = 6,700); AID 1508611, 2020;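 active = mean percent activation in the counterscreen above 29.09%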;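 also: counterscreen on off-target GPR119 to flag nonselective hits from the GPR151 activator screen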
* = called active by the depositor. Only some compounds are listed: those with a hit (about 3.5% of all), similar ones and a draw of the others.

How did Nc1nc2ccc(Oc3ccccc3)cc2s1 do in these assays?
FBW7 act: 0.4; GPR151 ag: 8.9*; MITF inh: 2.7; TEAD-YAP inh: 1.2; GPR151 conf act: -0.5; GPR119 ag: -3.0

How did CCCN(CCC)C(=O)c1c[nH]c2ccc(S(=O)(=O)N(C)c3ccc(C(C)C)cc3)cc2c1=O do in these assays?
FBW7 act: 0.2; GPR151 ag: -0.6; MITF inh: -9.1; TEAD-YAP inh: 9.3

What do the screens show for `CN1CCC(CCNCc2ccc(OCC(O)CN(C)Cc3ccccc3)cc2)CC1` (configuration not stated)?
FBW7 act: -0.1; GPR151 ag: 1.0; MITF inh: 2.8; TEAD-YAP inh: 2.7

What do the screens show for `O=C(N/N=C/c1cc(Br)ccc1O)c1cccc(I)c1`?
FBW7 act: -0.1; GPR151 ag: 2.1; MITF inh: 11.1; TEAD-YAP inh: 2.8

Results for COc1ccc(C2C(C(N)=O)=C(C)Nc3ncnn32)cc1OC (configuration not stated) ?
FBW7 act: 0.0; GPR151 ag: 5.1*; MITF inh: 3.1; TEAD-YAP inh: -2.7; GPR151 conf act: 1.0; GPR119 ag: 10.2

Results for CSc1ccc(/C=N/NC(=O)CN2CCCCCC2)cc1 ?
FBW7 act: -0.2; GPR151 ag: 0.3; MITF inh: 15.9; TEAD-YAP inh: -11.7

What do the screens show for `O=C(NCCc1ccc(O)cc1)c1ccnc(N2CCC(N3CCOCC3)CC2)c1`?
FBW7 act: 0.0; GPR151 ag: 1.4; MITF inh: -2.2; TEAD-YAP inh: -9.0

Results for O=C(NCc1cccs1)Nc1ccccc1Cl ?
FBW7 act: 0.1; GPR151 ag: 6.2*; MITF inh: 24.7; TEAD-YAP inh: -23.7; GPR151 conf act: 0.1; GPR119 ag: 0.6

How did Cc1cc(C(F)(F)F)nc2snc(Br)c12 do in these assays?
FBW7 act: 0.0; GPR151 ag: 5.2*; MITF inh: 7.8; TEAD-YAP inh: 2.0; GPR151 conf act: -1.0; GPR119 ag: -8.7

How did COc1ccc(C2CC(=O)N3CN(Cc4ccco4)CSC3=C2C#N)cc1OC (configuration not stated) do in these assays?
FBW7 act: -0.3; GPR151 ag: -0.5; MITF inh: 7.9; TEAD-YAP inh: -2.6

How did CC(=O)Nc1cnc2cnc(-c3ccc(C(C)C)cc3)cn12 do in these assays?
FBW7 act: -0.3; GPR151 ag: 5.2*; MITF inh: 15.2; TEAD-YAP inh: 8.8; GPR151 conf act: -0.8; GPR119 ag: -3.9

How did Nc1nc(N2CCOCC2)nc(N2CCOCC2)c1[N+](=O)[O-] do in these assays?
FBW7 act: -0.3; GPR151 ag: 6.5*; MITF inh: -4.0; TEAD-YAP inh: 3.2; GPR151 conf act: 0.2; GPR119 ag: -8.9

How did CN(Cc1c(F)cccc1Cl)C(=O)CSc1nnc(N)s1 do in these assays?
FBW7 act: -0.1; GPR151 ag: 0.5; MITF inh: -11.8; TEAD-YAP inh: 5.9

What do the screens show for `CN(C)c1ccc(NC(=O)CCN2C(=O)C3C4C=CC(C4)C3C2=O)cc1` (configuration not stated)?
FBW7 act: 0.1; GPR151 ag: 5.2*; MITF inh: -0.7; TEAD-YAP inh: -14.6; GPR151 conf act: 0.4; GPR119 ag: -14.2

What do the screens show for `CCCCCCOC(=O)Nc1nnc(CCC)s1`?
FBW7 act: -0.1; GPR151 ag: 11.6*; MITF inh: 17.6; TEAD-YAP inh: -0.2; GPR151 conf act: -0.4; GPR119 ag: -4.6

Results for COc1ccccc1NC(=O)NNC(=O)CN(C)S(=O)(=O)c1ccc(C)cc1 ?
FBW7 act: 0.2; GPR151 ag: 5.3*; MITF inh: 4.2; TEAD-YAP inh: 7.8; GPR151 conf act: 0.2; GPR119 ag: 4.1

Results for C=CCOC(=O)COc1ccc2c(CCC)cc(=O)oc2c1 ?
FBW7 act: 0.1; GPR151 ag: 5.8*; MITF inh: 11.9; TEAD-YAP inh: 7.0; GPR151 conf act: -0.9; GPR119 ag: -7.6

How did Cc1nccn1CCNC(=O)c1ccc(F)c(F)c1 do in these assays?
FBW7 act: 0.1; GPR151 ag: 9.9*; MITF inh: -5.0; TEAD-YAP inh: 7.6; GPR151 conf act: -0.4; GPR119 ag: -9.4

Results for Cc1cc(C)n2nc(SCc3cccc(Cl)c3)nc2n1 ?
FBW7 act: 0.0; GPR151 ag: 0.3; MITF inh: 9.2; TEAD-YAP inh: -20.2

Results for CN1CC(=O)N(CC(=O)N2CCN(C(=O)c3ccco3)CC2)C1=O ?
FBW7 act: 0.0; GPR151 ag: 0.1; MITF inh: -2.9; TEAD-YAP inh: 9.1

What do the screens show for `CCOC(=O)N1CCN(c2c(NC3CCC(C)CC3)c(=O)c2=O)CC1` (configuration not stated)?
FBW7 act: 0.1; GPR151 ag: 5.0*; MITF inh: 1.2; TEAD-YAP inh: -3.0; GPR151 conf act: 0.4; GPR119 ag: 8.5

Results for O=C(CCc1ccccc1)NCc1nc(-c2ccc(Cl)cc2)no1 ?
FBW7 act: 0.0; GPR151 ag: -0.5; MITF inh: -3.3; TEAD-YAP inh: 11.8

Results for CCCS(=O)(=O)c1c(S(=O)(=O)CCC)c2ccc(C(C)=O)cn2c1C(=O)c1ccc(OC)cc1 ?
FBW7 act: 0.1; GPR151 ag: 6.1*; MITF inh: -1.2; TEAD-YAP inh: -3.3; GPR151 conf act: 1.3; GPR119 ag: 17.9

How did COC(=O)c1ccc(C)c(NS(=O)(=O)c2ccc(OC)c(OC)c2)c1 do in these assays?
FBW7 act: -0.4; GPR151 ag: 1.1; MITF inh: 4.2; TEAD-YAP inh: -1.3

From PubChem BioAssay
